Bioassay records (PubChem BioAssay)
Pf Dd2 growth: P. falciparum Dd2 growth inhibitors, primary screen, SYBR Green fluorescence, single dose replicates | 72 h; hits give low values | 94,000 tested, 2.3% active | activity change, % at 10 µM; in the data active means activity change below about -80%; inconclusive means no clear call, values can overlap the other calls
T cruzi growth: T. cruzi intracellular proliferation inhibitors, primary screen, cell-based, beta-gal Tulahuen parasites, NIH3T3 host, luminescence. AID 624255, 2012. inhibition, % at 8.34 µM. 77,000 tested, 5.9% active. T. cruzi beta-gal in NIH3T3, GalScreen luminescence, 90 h;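 active means mean inhibition above about 93%, with at least 55% of replicates each passing it, limit read from the data, passing the limit was not always enough; inconclusive means only one of those two conditions holds; inactive means neither condition holds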
C diff growth: C. difficile growth inhibitors, primary screen, HTS | Clostridium difficile clinical isolate growth, OD600, 24 h; hits give low values | growth activity, negative = inhibition, % at 16 µg/mL (by protocol) | 86,000 tested, 0.25% active | AID 1259249, 2017;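 active means mean growth activity at or below -80% and every replicate also at or below -80%; inconclusive means mean at or below -80% but some replicate above -80%; inactive means mean growth activity above -80%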;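 further: 0% = DMSO wells and -100% = levofloxacin 16 µg/mL wells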
Active calls of the source: *. A selection: hits, their analogues and other compounds. The true share with any hit is near 6.7%.

Screening C[C@@H]1CCCCO[C@H](CN(C)C(=O)Nc2ccc(C(F)(F)F)cc2)[C@@H](C)CN([C@H](C)CO)C(=O)c2cc(N(C)C)ccc2O1 returned Pf Dd2 growth -41, T cruzi growth 89 and C diff growth 0.
`C[C@@H]1CN([C@H](C)CO)C(=O)c2cc(NC(=O)Cc3ccccc3)ccc2O[C@@H](C)CCCCO[C@@H]1CN(C)C(=O)Nc1cccc2ccccc12` gave Pf Dd2 growth -92*, T cruzi growth 83 and C diff growth 14.
Screening O=C(C[C@H]1C=C[C@@H](NS(=O)(=O)c2ccc(F)cc2)[C@H](CO)O1)NCc1ccccc1F returned Pf Dd2 growth 13 and C diff growth 0.
`Cc1ccc(S(=O)(=O)N(C)C[C@H]2OCCCC[C@@H](C)Oc3ccc(NC(=O)NC4CCCCC4)cc3C(=O)N([C@@H](C)CO)C[C@@H]2C)cc1` gave Pf Dd2 growth inconclusive, T cruzi growth 83 and C diff growth -5.
`C[C@H]1CN([C@@H](C)CO)C(=O)c2cccc(NS(=O)(=O)c3ccccc3)c2O[C@@H]1CN(C)S(=O)(=O)c1cccs1` gave Pf Dd2 growth 29, T cruzi growth 20 and C diff growth -5.
O=C(Nc1ccccc1)N1CCCCN2[C@@H](CO)[C@H](c3ccc(C#Cc4ccccn4)cc3)[C@@H]2C1 was read as Pf Dd2 growth -70, T cruzi growth 72 and C diff growth -3.
O=C(C1CCC1)N1CC(=O)N2[C@H](CO)[C@@H](c3ccc(C#CCc4ccccc4)cc3)[C@@H]2C1 was read as Pf Dd2 growth -86* and C diff growth -9.
For CC(C)NC(=O)Nc1ccc2c(c1)C(=O)N([C@@H](C)CO)C[C@@H](C)[C@@H](CN(C)Cc1ccc(C(F)(F)F)cc1)O2 the results were Pf Dd2 growth 3 and C diff growth 56.
Screening O=C(C[C@H]1CC[C@H]2[C@@H](COC[C@@H](O)CN2Cc2nccs2)O1)NCc1ccc(Cl)cc1 returned Pf Dd2 growth 8 and T cruzi growth 9.
`C[C@H](CO)N1C[C@H](C)[C@H](CN(C)CC2CC2)Oc2ccc(NC(=O)Nc3cccc4ccccc34)cc2CC1=O` gave Pf Dd2 growth -89* and C diff growth -3.
Screening O=C(c1cccc(F)c1)N1CCCCN2[C@H](C1)[C@@H](c1ccc(-c3ccc(F)cc3)cc1)[C@@H]2CO returned Pf Dd2 growth -2, T cruzi growth 93 and C diff growth 45.
`Cc1ccc(S(=O)(=O)N(C)C[C@H]2OCCCC[C@H](C)Oc3ccc(NC(=O)Nc4ccc(F)cc4)cc3C(=O)N([C@@H](C)CO)C[C@H]2C)cc1` gave Pf Dd2 growth -82* and T cruzi growth 59.
`COc1ccc2c3c([nH]c2c1)[C@@H](CO)N(C(=O)Nc1ccc(F)cc1)CC31CCN(S(C)(=O)=O)CC1` gave Pf Dd2 growth -41 and C diff growth 7.
C[C@@H]1CCCCO[C@@H](CN(C)S(=O)(=O)c2ccccc2)[C@@H](C)CN([C@@H](C)CO)C(=O)c2cc(NS(=O)(=O)c3ccc(F)cc3)ccc2O1 was read as Pf Dd2 growth -64, T cruzi growth 85 and C diff growth -4.
CO[C@@H]1CN(C)C(=O)c2ccc(NC(=O)c3cnccn3)cc2OC[C@@H](C)N(C)C[C@H]1C was read as Pf Dd2 growth 19, T cruzi growth -8 and C diff growth 0.
COc1ccc2c3c(n(C)c2c1)[C@H](CO)N(C)CC31CCN(C(=O)C2CCC2)CC1 was read as Pf Dd2 growth 56.
C[C@@H]1CN([C@@H](C)CO)C(=O)c2cc(NC(=O)NC3CCCCC3)ccc2O[C@@H](C)CCCCO[C@H]1CN(C)CC1CCCCC1 was read as Pf Dd2 growth -85* and T cruzi growth 84.
Screening O=C(C[C@H]1CC[C@@H]2[C@H](COC[C@@H](O)CN2C(=O)Nc2cc(Cl)cc(Cl)c2)O1)N1CCOCC1 returned T cruzi growth 30 and C diff growth 55.
COc1ccc(S(=O)(=O)Nc2ccc3c(c2)CC(=O)N([C@H](C)CO)C[C@H](C)[C@H](CN(C)Cc2ccc(C(=O)Nc4ccccc4N)cc2)O3)cc1 was read as Pf Dd2 growth -81*, T cruzi growth 50 and C diff growth -4.
Screening COCC(=O)Nc1ccc2c(c1)[C@H]1C[C@@H](CC(=O)NCCN3CCCCC3)O[C@H](CO)[C@H]1O2 returned Pf Dd2 growth 15, T cruzi growth 15 and C diff growth -1.
Screening COc1ccc(S(=O)(=O)N2CC3(CN(Cc4ccncc4)[C@@H](CO)c4[nH]c5cc(OC)ccc5c43)C2)cc1 returned Pf Dd2 growth 66.
`CN(C)C(=O)c1ccc(-c2ccc3c(c2)[C@H]2[C@H](CCN2C(=O)C2CC2)[C@H](CO)N3C)cc1` gave Pf Dd2 growth -4, T cruzi growth 18 and C diff growth -8.
Screening CN1CCN(C(=O)C[C@H]2C[C@@H]3c4cc(NC(=O)Nc5ccc(C(F)(F)F)cc5)ccc4O[C@@H]3[C@@H](CO)O2)CC1 returned Pf Dd2 growth -85*, T cruzi growth 2 and C diff growth 5.
`O=C(Cc1ccccn1)N[C@H]1C=C[C@@H](CC(=O)N2CCCCC2)O[C@H]1CO` gave Pf Dd2 growth 2, T cruzi growth -65 and C diff growth 2.
C[C@H](CO)N1C[C@H](C)[C@H](CN(C)S(=O)(=O)c2cccc(F)c2)Oc2ncc(-c3cc4ccccc4o3)cc2C1=O was read as Pf Dd2 growth -56 and C diff growth 9.
For C[C@@H]1CCCCO[C@H](CN(C)C(=O)Cc2ccccc2)[C@@H](C)CN([C@@H](C)CO)C(=O)c2cc(NC(=O)Nc3ccc(C(F)(F)F)cc3)ccc2O1 the results were Pf Dd2 growth -87*, T cruzi growth 69 and C diff growth -4.
For C[C@H]1CN([C@@H](C)CO)C(=O)c2cccc(NC(=O)CCCCCC(=O)Nc3ccccc3N)c2O[C@H]1CN(C)Cc1ccc(Oc2ccccc2)cc1 the results were Pf Dd2 growth -90* and C diff growth 10.
`C[C@@H]1CCCCO[C@H](CN(C)S(=O)(=O)c2cccs2)[C@H](C)CN([C@@H](C)CO)C(=O)c2cc(NC(=O)CCCN(C)C)ccc2O1` gave Pf Dd2 growth -9, T cruzi growth 39 and C diff growth 1.
CC(C)C#Cc1ccc([C@H]2[C@@H](CO)N(C(=O)C3CC3)[C@H]2C#N)cc1 was read as Pf Dd2 growth 19, T cruzi growth -25 and C diff growth 8.
CCC(=O)N1CC2(C1)CN(C(=O)NC1CCCC1)[C@H](CO)c1c2c2ccc(OC)cc2n1C was read as Pf Dd2 growth 5 and C diff growth -2.
